PubChem BioAssay (EPA / NIEHS)
Results filed as inconclusive are left out. Active and inactive are the calls of the source. The calls were made as follows: active = hit-call score of the fitted dose curve at least 0.9, where 1 is the maximum; inconclusive = response in the unintended direction; inactive = score below 0.9.

Key:
[1] = TOX21_p53_BLA_p2_viability: Viability Assessment in the Tox21 HCT-116 p53 Agonism Beta-lactamase Assay, Phase 2 (AID 2283591);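 also: compound exposure lasted 16 h at 37 °C; actives lower the ATP signal meaning cytotoxicity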
In short: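 HCT116 p53-bla cells, 4000/well, dosed after 5 h plating (217-fold dilution of DMSO stocks) and incubated 16 h at 37C. Viability taken as cellular ATP by CellTiter-Glo luminescence after 30 min RT; signal loss marks cytotoxicity.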

[2] = molecular target: Cellular tumor antigen p53 (Homo sapiens) (UniProt P04637); assay: TOX21_p53_BLA_p2_ratio: Tox21 HCT-116 p53 Agonism Beta-lactamase Assay, Ratio, Phase 2 (AID 2283592)
In short: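 In this cell-based reporter format, HCT116 cells were dosed with chemicals delivered from DMSO by 217-fold dilution and incubated 16 h at 37C. Emission at 460 and 530 nm after 2 h CCF4-AM loading provided the ratio, fitted upward versus DMSO.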

[3] = TOX21_p53_BLA_p3_viability: Viability Assessment in the Tox21 HCT-116 p53 Agonism Beta-lactamase Assay, Phase 3 (AID 2283593);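 also: cells exposed to compound for 16 h before reading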
In short: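 HCT116 cells, 4000/well, dosed 5 h after plating by pin transfer (217-fold dilution from DMSO stock) and incubated 16 h at 37C, 5% CO2. Viability read as ATP luminescence with CellTiter-Glo after 30 min at room temperature.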

[4] = molecular target: Cellular tumor antigen p53 (Homo sapiens) (UniProt P04637); assay: TOX21_p53_BLA_p3_ratio: Tox21 HCT-116 p53 Agonism Beta-lactamase Assay, Ratio, Phase 3 (AID 2283596)
In short: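 HCT116 p53-bla cells (4000/well) given compound in DMSO (217-fold dilution) after 5 h, incubated 16 h at 37C. CCF4-AM substrate 2 h at room temperature; 460/530 nm emission ratio, gain fitted against DMSO.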

[5] = molecular target: Cellular tumor antigen p53 (Homo sapiens) (UniProt P04637); assay: TOX21_p53_BLA_p5_ratio: Tox21 HCT-116 p53 Agonism Beta-lactamase Assay, Ratio, Phase 5 (AID 2283599)
In short: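 HCT-116 p53-bla cells (4000/well) plated 5 h, dosed with compound (217-fold DMSO dilution) for 16 h at 37 C; CCF4-AM substrate 2 h at room temperature. Activity is the 460/530 nm emission ratio (405 nm excitation), fitted in gain-of-signal direction versus DMSO.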

[6] = TOX21_p53_BLA_p5_viability: Viability Assessment in the Tox21 HCT-116 p53 Agonism Beta-lactamase Assay, Phase 5 (AID 2283600)
In short: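 Compounds, pinned from DMSO at 217-fold dilution, were left on the cells for 16 h. The viability endpoint was ATP content measured by CellTiter-Glo luminescence, where falling signal reflects cytotoxicity.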

Measured: outcome

Cellular tumor antigen p53 (Homo sapiens), sequence (P04637 whole entry, looked up): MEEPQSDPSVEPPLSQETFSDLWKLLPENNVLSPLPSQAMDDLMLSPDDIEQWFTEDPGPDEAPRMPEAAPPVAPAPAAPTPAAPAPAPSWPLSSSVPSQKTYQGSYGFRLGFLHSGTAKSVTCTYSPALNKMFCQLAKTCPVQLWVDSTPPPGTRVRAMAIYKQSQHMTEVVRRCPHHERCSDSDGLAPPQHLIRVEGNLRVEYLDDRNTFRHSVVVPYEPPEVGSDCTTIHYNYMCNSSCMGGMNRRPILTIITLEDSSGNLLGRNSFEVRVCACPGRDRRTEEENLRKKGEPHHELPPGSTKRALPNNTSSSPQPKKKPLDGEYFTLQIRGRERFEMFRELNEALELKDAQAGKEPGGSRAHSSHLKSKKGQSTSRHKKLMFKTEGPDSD

CC=C1[C@H]2C=C(C)C[C@]1(N)c1ccc(=O)[nH]c1C2
inactive: all assays above
